Here are results for 83 molecules from PubChem BioAssay AID1531 (NMMLSC, 2009).

Structures are written as SMILES. Several values for one entry are separate records, joined by “and”; a condition that tells them apart may be missing. Identical values can stand only once. Screen size: about 290,000 compounds; about 3,300 (1.1%) were called active. Cut-off read from the data, not from the text of the source: active = binding response below about 67% or above about 130%; inconclusive = no clear call, values can overlap the other calls; inactive = in between. This excerpt belongs to a sample that is enriched for actives.

The target in the assay is Mitogen-activated protein kinase kinase kinase 2 (Homo sapiens) (UniProt Q9Y2U5). Description: wildtype MEKK2 PB1-MEK5 interaction, increase or decrease – biochemical, multiplex bead flow cytometry, Alexa488-MEK5, primary screen (AID 1531). The settings on record: Alexa488-MEK5 binding to MEKK2 WT, at 10 µM, actives lie on both sides.
With `CCCn1c(C)cc(/C=C(\C#N)C(=O)OCC(=O)Nc2cc(OC)c(OC)c(OC)c2)c1C`, the binding response (% of control) is 106% (inactive).

Take `CCCCNC(=O)CCn1c(=S)[nH]c2cc3c(cc2c1=O)OCO3`: the binding response (% of control) is 99% (inactive).

As to `O=C1/C(=C\c2ccsc2)NC(=S)N1c1ccccc1`, the binding response (% of control) is 87% (inactive).

For `O=C(CCl)NNc1nc(-c2ccccc2)c2cc(Cl)ccc2n1`, the binding response (% of control) is 102% (inactive).

Consider `Cc1[nH]c2ccccc2c1/C=N\NC(=O)Cn1nnc(-c2ccccc2)n1`, for which the binding response (% of control) was 107% (inactive).

Regarding `C=C1CCN([C@@H](Cc2ccccc2)C(=O)N2CCOCC2)S(=O)(=O)c2ccccc21`, the binding response (% of control) is 107% (inactive).

On to `CCCCOC(=O)Cn1c(=N)n(CCN(CC)CC)c2ccccc21`, for which the binding response (% of control) is 106% (inactive).

With `COc1ccc(Cn2c(-c3ccc(Cl)cc3)c[n+]3ccccc23)cc1`, the binding response (% of control) is 112% (inactive).

As for `Cc1ccc(N(CCC(=O)O)S(=O)(=O)c2cccc(C(F)(F)F)c2)cc1`, the binding response (% of control) was 4% [inhibitor] (active).

For the molecule `Cc1noc(C)c1S(=O)(=O)N(C)Cc1ccccc1`, the binding response (% of control) was 5% [inhibitor] (active).

With `COc1ccccc1CNS(=O)(=O)c1c(C)[nH]c(C)c1C(=O)N1CCCCC1`, the binding response (% of control) was 101% (inactive).

Consider `Cc1cccc(NC(=O)Nc2cccc(Oc3c(F)c(F)c(F)c(F)c3F)c2)c1`, for which the binding response (% of control) is 235% (active).

On to `COCC1CCN(C(=O)CCc2nnc(C3(c4ccc(Cl)cc4)CCC3)o2)C1` (stereo not drawn), for which the binding response (% of control) is 103% (inactive).

As to `Cc1ccc(S(=O)(=O)/N=S(\C)C(C)C)cc1` (stereo not drawn), the binding response (% of control) is 2% [inhibitor] (active).

Take `Cc1ccc(CNC(=O)c2ccc3c(c2)S(=O)(=O)c2ccccc2C3=O)cc1`: the binding response (% of control) was 111% (inactive).

Turning to `O=C(CSc1nc2nccnc2c(=O)n1Cc1cccs1)Nc1ccccc1F`, the binding response (% of control) is 90% (inactive).

Turning to `COc1ccc(NC2CCCN(C(=O)c3ccncc3)C2)cc1` (stereo not drawn), the binding response (% of control) is 97% (inactive).

For `N=c1c2c(-c3ccccc3)c(-c3ccccc3)oc2ncn1Cc1ccco1`, the binding response (% of control) was 92% (inactive).

On to `Cc1cccc(NC(=S)NCCc2ccc(Cl)cc2)c1C`, for which the binding response (% of control) was 106% (inactive).

In the case of `COc1ccc(CCNC(=O)c2cc3sccc3n2C)cc1OC`, the binding response (% of control) was 104% (inactive).

With `O=C(COc1ccc([N+](=O)[O-])cc1)Nc1cccc(C(=O)Nc2ccccc2C(=O)O)c1`, the binding response (% of control) is 94% (inactive).

On to `COc1ccccc1OCCNCC(O)COc1cccc2[nH]c3ccccc3c12` (stereo not drawn), for which the binding response (% of control) was 166% (active) and 155% (active) and 213% (active).

As for `CN(C)c1ccc(/C=C2\NC(=S)N(Cc3ccccc3)C2=O)cc1`, the binding response (% of control) was 72% [inhibitor] (active).

As to `CC(C)(C)C(=O)c1cnc(Nc2ccccc2)s1`, the binding response (% of control) was 100% (inactive).

For the molecule `CCOC(=O)Nc1ccc2c(c1)N(C(=O)CCCl)c1ccccc1[S@]2=O`, the binding response (% of control) was 107% (inactive).

`CC(C)(C)c1ccccc1NC(=O)CN1C(=O)NC2(CCCC2)C1=O`: the binding response (% of control) is 100% (inactive).

As for `CCOCCCn1c(SCC(=O)Nc2cc(OC)ccc2OC)nc2ccccc2c1=O`, the binding response (% of control) is 105% (inactive).

Consider `O=C(CCn1c(=O)[nH]c2ccccc2c1=O)NCCCN1CCN(c2cccc(Cl)c2)CC1`, for which the binding response (% of control) was 108% (inactive).

For `CSc1nc2ccc(S(=O)(=O)N3CCc4ccccc43)cc2s1`, the binding response (% of control) is 98% (inactive).

As to `CCOC(=O)Cc1csc(NC(=O)CSc2nc(C)cc(=O)[nH]2)n1`, the binding response (% of control) is 61% [inhibitor] (active).

As for `O=C(Nc1cccc(-c2cccc(Cl)c2)c1)C1CCN(C2CCC2)CC1`, the binding response (% of control) was 151% (active).

Turning to `CCOC(=O)c1ccc2[nH]c3c(c2c1)CCCC3NC=O` (stereo not drawn), the binding response (% of control) was 97% (inactive).

For `Cc1cccc(CCNC(=O)Cn2ncc3c([nH]c4ccc(C)cc43)c2=O)c1`, the binding response (% of control) was 96% (inactive).

`CC(C)c1nc2cc(C(=O)NC(C)c3cnn(C)c3)ccc2o1` (stereo not drawn): the binding response (% of control) is 104% (inactive).

Regarding `COc1ccc(OC)c(S(=O)(=O)N2CCCC(C(=O)NCCc3ccccc3)C2)c1` (stereo not drawn), the binding response (% of control) was 100% (inactive).

As to `COc1ccccc1N1CCN(c2nc(C)cc(=O)[nH]2)CC1`, the binding response (% of control) is 107% (inactive).

Take `O=S(=O)(Cc1nnnn1-c1ccccc1)c1ccccc1`: the binding response (% of control) was 108% (inactive).

`COc1cccc(C2CC(c3ccccc3)=NN2S(=O)(=O)c2ccccc2)c1OC` (stereo not drawn): the binding response (% of control) is 20% [inhibitor] (active).

`O=C(Nc1nc2ccc([N+](=O)[O-])cc2s1)c1ccc(S(=O)(=O)N2CCCc3ccccc32)cc1`: the binding response (% of control) is 91% (inactive).

For `CCCCN1C(N)=NC[C@@H]1Cc1ccccc1`, the binding response (% of control) was 100% (inactive).

As to `c1csc(-c2nc(-c3ccncc3)no2)c1`, the binding response (% of control) was 94% (inactive).

With `CCOc1ccc2nc(N(CCCN(C)C)C(=O)c3ccc(C(=O)c4ccccc4)cc3)sc2c1`, the binding response (% of control) is 155% (active).

As to `CCc1ccc(NC(=O)Cn2nnc(C(=O)NCc3ccc(OC)cc3)c2N)cc1`, the binding response (% of control) is 104% (inactive).

As for `O=C(NCc1nnc(SCC(=O)N2CCCCCC2)o1)c1ccc(F)cc1`, the binding response (% of control) is 102% (inactive).

Take `CC1(c2nnc(-c3ccncc3)o2)CC(c2cccnc2)=NO1` (stereo not drawn): the binding response (% of control) is 105% (inactive).

As for `CC(C)C(C)NC(=O)COc1ncnc2ccccc12` (stereo not drawn), the binding response (% of control) was 105% (inactive).

As for `O=C(Nc1cccc(-c2cscn2)c1)C1CCN(Cc2ccsc2)CC1`, the binding response (% of control) was 112% (inactive).

Regarding `CC(C)(C)NCC(O)COc1cccc2[nH]c(=O)[nH]c12` (stereo not drawn), the binding response (% of control) was 113% (inactive).

Turning to `O=C(OCc1cc2ccccc2[nH]c1=O)c1cccnc1`, the binding response (% of control) is 109% (inactive).

On to `O=C(/C=C/c1ccccc1Cl)Nc1ccc(S(=O)(=O)Nc2ncccn2)cc1`, for which the binding response (% of control) was 92% (inactive).

As to `COc1ccc(N=C2SC(C(=O)Nc3ccc(F)cc3)CC(=O)N2C)cc1` (stereo not drawn), the binding response (% of control) was 97% (inactive).

For `CCOC(=O)c1ccc(NC(=O)c2c(N)n(C)c(=O)[nH]c2=O)cc1`, the binding response (% of control) is 98% (inactive).

On to `COc1cc2c(cc1OC)C(c1ccccc1Br)NC(=O)C2` (stereo not drawn), for which the binding response (% of control) is 103% (inactive).

With `c1ccc(CN2CCC(N=C3NN=C(c4ccc5c(c4)OCCO5)CS3)CC2)cc1`, the binding response (% of control) is 154% (active).

In the case of `Cc1ccc2c(c1)C1CN(C)CCC1N2C(=S)Nc1ccc(OC(F)F)cc1` (stereo not drawn), the binding response (% of control) is 118% (inactive).

With `CCc1nn(CC(=O)N2CCN(CC)CC2)c(=O)c2cccn12`, the binding response (% of control) was 95% (inactive).

Turning to `O=C(NCc1ccccc1)C1=C[C@@H](c2ccccc2)C[C@@H](OCCCCO)O1`, the binding response (% of control) is 101% (inactive).

As to `COc1cccc(-c2cccc(NC(=O)C3CCN(C4CCC4)CC3)c2)c1`, the binding response (% of control) is 104% (inactive).

Turning to `CC(C)CCn1cnc2c1c(=O)n(CC(=O)NC(N)=O)c(=O)n2Cc1ccccc1`, the binding response (% of control) was 99% (inactive).

As for `O=C(NCCN1CCOCC1)c1ccc(/C=C2\Sc3ccccc3N(Cc3ccc(F)cc3)C2=O)cc1`, the binding response (% of control) is 128% (inactive).

Take `CCCCCc1c(C)nc(N2CCN(Cc3ccc4c(c3)OCO4)CC2)[nH]c1=O`: the binding response (% of control) was 97% (inactive).

As for `Cc1ccc(C23CC4CC(CC(C(=O)NCC(=O)O)(C4)C2)C3)cc1`, the binding response (% of control) was 105% (inactive).

For the molecule `CC1(OC(=O)C2CCCC2)C(=O)C=C2C=C(c3ccc(C#N)cc3)OC=C2C1=O` (stereo not drawn), the binding response (% of control) was 90% (inactive).

With `COc1ccc(CN2CC[C@H]3C=CC[C@@H](C(=O)N4CCOCC4)[C@H]3C2=O)cc1OC`, the binding response (% of control) is 99% (inactive).

Take `CN1CCN(Cc2nc3cc(NC(=O)COc4ccc([N+](=O)[O-])cc4)ccc3n2C)CC1`: the binding response (% of control) was 109% (inactive).

Consider `CC(Sc1nc2cc(Cl)ccc2s1)C(=O)Nc1ccc2c(c1)OCO2` (stereo not drawn), for which the binding response (% of control) is 78% (inactive).

As to `CCN1C(=NCc2ccc(OC)cc2)N[C@@H](CCc2ccccc2)[C@H](C(=O)NCc2ccc(OC)cc2)[C@H]1C`, the binding response (% of control) is 139% (active).

Take `O=C(CN1CCN(c2ccccn2)CC1)N1CCc2ccccc21`: the binding response (% of control) is 3% (active).

On to `COc1ccc(C2CC(c3cccs3)=NN2c2ccc(F)cc2)cc1OC` (stereo not drawn), for which the binding response (% of control) is 88% (inactive).

On to `Cc1cc(C)cc(N(CC(=O)NC2CCCC2)C(=O)CCC(=O)Nc2cc(C)on2)c1`, for which the binding response (% of control) is 96% (inactive).

As for `Cc1ccc(Sc2cc(C(=O)c3ccccc3C(=O)O)ccc2[N+](=O)[O-])cc1`, the binding response (% of control) was 95% (inactive).

For `Cc1cccc(CN2CCC(CNC(=O)Nc3ccc(F)c(Cl)c3)CC2)c1`, the binding response (% of control) is 139% (active).

Regarding `COc1ccc(N=Cc2c(O)[nH]c3ccccc23)cc1OC`, the binding response (% of control) was 103% (inactive).

Regarding `Cc1ccccc1CN1C(=O)c2ccccc2Sc2ccc(C(=O)NCCCN3CCOCC3)cc21`, the binding response (% of control) was 110% (inactive).

`COC(C/C=C/C(=O)[C@@H](C)OCc1ccccc1)OC`: the binding response (% of control) is 99% (inactive).

Regarding `C[C@H]1CC[C@]2(O[C@@H](CCO)C[C@@H](O)[C@@H]2O)O1`, the binding response (% of control) is 97% (inactive).

In the case of `COCCCNC(=O)/C=C/c1ccc(OCc2c(F)cccc2Cl)cc1`, the binding response (% of control) was 106% (inactive).

Turning to `CCc1nnc(NC(=O)CCN(c2ccc(C)cc2)S(=O)(=O)c2ccccc2)s1`, the binding response (% of control) was 108% (inactive).

Turning to `CCc1ccc2nc(N(CCCN(C)C)C(=O)c3ccc4c(c3)OCCO4)sc2c1`, the binding response (% of control) is 116% (inactive).

Take `Cn1c(C(=O)NCCc2ccsc2)cc2c(=O)n(C)c3ccccc3c21`: the binding response (% of control) is 97% (inactive).

`CCOC(=O)C(Cc1ccc(N)cc1)N1C(=O)c2ccccc2C1=O` (stereo not drawn): the binding response (% of control) is 106% (inactive).

As to `CN1CCN(/N=C/c2ccc(C#N)cc2)CC1`, the binding response (% of control) was 166% (active).

As for `O=C(Cn1cnc([N+](=O)[O-])n1)NCCc1ccccc1`, the binding response (% of control) was 100% (inactive).
